GAA glycogen mod: GAA glycogen-cleavage inhibition or activation | P10253 | recombinant GAA, glycogen substrate, Amplex Red glucose oxidase fluorescence | Potency, µM (series often up to 76.4 µM), inactives show at the top dose activity change, negative = inhibition, usual class: inhibitors | 0.38% of 300,000 active | AID 2100;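 also: 0% = full enzyme reaction and -100% = no-enzyme basal signal; the screen sought inhibitors and activators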
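Recombinant human alpha-glucosidase (4 nM final) hydrolysed bovine liver glycogen (30 ug) for 40 min at 37 C in pH 5.0 citrate/phosphate with 0.01% Tween-20. Released glucose detected by glucose oxidase/Amplex Red, Ex 573/Em 610 nm. Compounds up to 77 uM; AC50 from Hill fits.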
GAA inhib: blocks human lysosomal alpha-glucosidase. purified human GAA, 4-MU-alpha-glucoside fluorescence. Potency, µM (top dose mostly 76.9 µM), inactives show at the highest dose activity change, negative = inhibition, hits mostly inhibitors. 0.005% of 200,000 active. AID 1466;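 also: plate controls were uninhibited enzyme wells for no effect and no-enzyme background for full effect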
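AC50 values come from Hill fits of compound titrations (up to 77 uM) against 4 nM human enzyme. Substrate 4-methylumbelliferyl-alpha-D-pyranoside at 400 uM, pH 5.0 citrate buffer, 20 min room temperature; fluorescence Ex 365/Em 440 after alkaline stop.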
GALK inh: blocks human galactokinase activity; Potency, µM (titrated, usually from 57.5 µM), for the others: at the top dose activity change, negative = inhibition, actives largely listed as inhibitors; AID 1868; 0.007% of 270,000 active; Purified GALK, Kinase-Glo residual ATP luminescence
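Human GALK (5 nM) with 35 uM ATP and 100 uM galactose in 20 mM HEPES pH 8.0, 5 mM MgCl2, 60 mM NaCl, 1 mM DTT, 0.01% BSA. After 1 h at room temperature, leftover ATP was read by Kinase-Glo Plus luminescence.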
aGlu spleen mod: inhibits or activates alpha-glucosidase in human spleen homogenate; P10253; human spleen homogenate, 4-MU-alpha-glucoside fluorescence; Potency, µM (series often up to 79.9 µM), for inactives: at the highest dose activity change, negative = inhibition, actives largely listed as inhibitors; 0.006% of 240,000 active;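 also: 0% = enzyme with vehicle and -100% = no enzyme basal signal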
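AC50 values come from Hill-equation fits of concentration-response data, normalized to no-enzyme and full-activity controls. Enzyme source: 1 ug human spleen homogenate; 1 mM fluorogenic 4-MU glucoside, pH 5.0 citrate buffer, 37 C, 40 min.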
PKM2 activator: PKM2 (human) enzyme activation. purified PKM2, Kinase-Glo ATP luminescence, activation; response scale: 0% is enzyme alone, no compound. Potency, µM (titrated, usually from 57.5 µM), inactives show top-dose activation, actives largely listed as activators. 0.34% of 260,000 active. AID 1631; also: nearly all actives have a fitted effect of over 55% in size
Target sequence (P14618 whole entry, looked up): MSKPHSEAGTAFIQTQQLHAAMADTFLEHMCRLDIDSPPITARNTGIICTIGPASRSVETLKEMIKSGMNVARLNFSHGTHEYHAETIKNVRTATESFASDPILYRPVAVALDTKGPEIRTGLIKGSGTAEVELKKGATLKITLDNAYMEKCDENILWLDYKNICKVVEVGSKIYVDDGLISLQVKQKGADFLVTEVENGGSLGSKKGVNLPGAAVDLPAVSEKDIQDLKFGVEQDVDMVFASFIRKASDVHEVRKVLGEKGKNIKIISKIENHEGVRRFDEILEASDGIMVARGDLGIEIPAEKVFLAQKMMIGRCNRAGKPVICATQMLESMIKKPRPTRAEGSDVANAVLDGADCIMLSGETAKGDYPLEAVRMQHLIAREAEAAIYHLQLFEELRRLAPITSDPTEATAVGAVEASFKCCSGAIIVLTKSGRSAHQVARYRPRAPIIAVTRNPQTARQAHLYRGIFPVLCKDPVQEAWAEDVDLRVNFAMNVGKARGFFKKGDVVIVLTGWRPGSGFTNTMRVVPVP
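Kinase-Glo luminescence reports ATP generated from ADP (0.1 mM) and PEP (0.5 mM) by purified hPK-M2 after 1 h at room temperature, pH 7.2 imidazole buffer; intermediate enzyme activity allows detecting inhibitors and activators.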
Active calls of the source: *; ? = inconclusive; nt = not tested or not shown; ! = not active in a repeat; [ ] = remark or other dose. Only some compounds are listed: those with a hit (about 0.63% of all), similar ones and a draw of the others. Calls follow the shape of the dose curve; as a rule, active = well fitted curve in the direction sought with a large enough effect; inconclusive = small, poorly fitted or top-dose-only effect, or another doubt; inactive = no such curve, though single readings can be large; an effect the other way counts as inactive or inconclusive. Unless noted, % is scaled to controls: 0 for no effect and ±100 for the full control effect; potency is read from the fitted curve at half-maximal effect.

SMILES | GAA glycogen mod | GAA inhib | GALK inh | aGlu spleen mod | PKM2 activator
Nc1ccc2nc(N3CCOCC3)sc2c1 | 6.3µM* | -3% | 1% | 2% | -28%
COc1cccc(NC(=O)CSC2=C(C#N)C(c3ccco3)C3=C(CCCC3=O)N2)c1 (centres undefined) | -13% | 3% | -7% | 4% | 0.79µM*
Cc1ccc(-n2c(=O)c3ccc(C(=O)NCc4ccco4)cc3n(Cc3ccccc3C#N)c2=O)cc1 | 32µM*! | 4% | 0% | -8% | 4%
Cc1cccc(NC(=O)c2ccccc2NC(=O)C2CCCCC2)c1C | 1% | 6% | 0% | -6% | 28µM*
CCSc1ccccc1C(=O)Nc1cc(OC)c(OC)c(OC)c1 | 8% | 2% | 11% | -2% | 28µM*
Clc1ccc(-c2nc3ccccn3c2Nc2ccc3c(c2)OCCO3)s1 | 10µM* | nt | nt | nt | nt
O=C(NNC(=O)c1cccnc1)NC1CCCCC1 | -3% | 2% | -3% | -1% | 0%
Cc1nc2c(C(=O)N(C)Cc3ccccc3)c[nH]n2c(=O)c1Cc1ccc(Cl)cc1 | 5%[76.3 µM] | nt | nt | nt | nt
CCOC(=O)COc1ccc(CC)cc1C(=O)c1ccn2nc(-c3ccc(Cl)cc3)cc2n1 | 9%[76.3 µM] | nt | nt | nt | nt
Cc1cc(Nc2ccccc2)n(CCOC(=O)COc2ccccc2)n1 | 32µM* | ? | 1% | -4% | 2%
CCc1ccccc1NC(=O)Cn1cc2c(n1)CCC(C)C2 (centres undefined) | -2%[76.3 µM] | nt | nt | nt | nt
CCN1C(=O)C2(c3ccccc31)c1c(oc3ccc(F)cc3c1=O)C(=O)N2CCCOC (centres undefined) | -9%[76.3 µM] | nt | nt | nt | nt
COc1ccccc1N1CCN(/N=C/c2cccc(O)c2)CC1 | 9.9µM* | -10% | 0% | 2% | -1%
CCCCn1c(=O)[nH]c(=O)c2c1nc(-c1ccc(-c3ccccc3Br)o1)n2CC | 1% | 0% | -1% | 5% | 16µM*
COc1cc(CN2CCN(c3cccc(C)c3C)CC2)cc(OC)c1O | 28µM* | -9% | 1% | -16% | 4%
Cc1ccccc1NC(=O)CC1SC(=O)N(c2ccccc2)C1=O (centres undefined) | 25µM* | -10% | 0% | -7% | -2%
COc1cc(/C=N/Nc2ccc(C(=O)O)cc2)ccc1O | 5.6µM* | -10% | 6% | -4% | -6%
CCN(CC(=O)NCc1ccc(F)cc1)C(=O)/C=C/c1ccco1 | -4% | 1% | 1% | 5% | 13µM*
Cc1cccc(OCC(=O)N(Cc2cccc(Cl)c2)Cc2ccco2)c1C | 0%[76.3 µM] | nt | nt | nt | nt
CCc1nn(CC(=O)N2CCN(c3cccc(C)c3)C(C)C2)c(=O)c2cc3sccc3n12 (centres undefined) | -12%[76.3 µM] | nt | nt | nt | nt
O=C1Cc2ccccc2C(=O)N1OCc1ccc(Cl)cc1Cl | 25µM* | 4% | 5% | -4% | -9%
C/C(=N\NC(=O)CSCc1ccccc1Cl)c1cc(O)ccc1O | 35µM* | 2% | 4% | 2% | ?
CC(=O)C1=C(C)NC(SCc2cccc([N+](=O)[O-])c2)=C(C#N)C1c1ccco1 (centres undefined) | -7% | ? | 0% | -2% | 7.9µM*
CCOC(=O)C1CCCN(Cc2nc(N)nc(Nc3ccccc3)n2)C1 (centres undefined) | 4µM* | ? | 4% | 5% | -7%
O=C(Cn1ncc2c3ccccc3n(Cc3ccccc3F)c2c1=O)N1CCN(c2ccccn2)CC1 | nt | nt | nt | nt | 1%
SMILES | GAA glycogen mod | GAA inhib | GALK inh | aGlu spleen mod | PKM2 activator
CCN(C(=O)Cn1nc(Cc2cccnc2)c2ccccc2c1=O)c1cc(C)ccc1C | 13%[76.3 µM] | nt | nt | nt | nt
O=C1CC(N2CCN(c3ccc(O)cc3)CC2)C(=O)N1Cc1cccs1 (centres undefined) | 6.3µM* | -3% | 2% | -11% | -4%
Cc1cc(C)c(NC(=O)CCCn2c(C)c3cnn(-c4ccccc4)c(=O)c3c2C)c(C)c1 | 3%[76.3 µM] | nt | nt | nt | nt
Cc1ccc(O)c(NC2=C(Cl)C(=O)N(Cc3ccccc3)C2=O)c1 | ? | -10% | -4% | -1% | 8.9µM*
COc1cc2c(C(=O)N(C)c3cc(Cl)ccc3OC)cn(CC(C)C)c(=O)c2cc1OC | 4%[76.3 µM] | nt | nt | nt | nt
CCc1ccc(CN(Cc2ccco2)c2cnc(S(C)(=O)=O)nc2C(=O)Nc2cccc(C)c2)cc1 | -2%[76.3 µM] | nt | nt | nt | nt
CCc1ccc(-c2cn3c(n2)sc2cc(C(=O)NCCc4ccc(OC)cc4OC)ccc23)cc1 | -6%[76.3 µM] | nt | nt | nt | nt
Cc1ccc(NC(=O)CSc2nc3ccc(NC(=O)COc4ccc(C)cc4)cc3s2)cc1 | -6%[76.3 µM] | nt | nt | nt | nt
CCOc1ccc(Nc2oc(-c3ccco3)nc2C#N)cc1 | 35µM* | -3% | 3% | -7% | -3%
COc1ccc(S(=O)(=O)c2nnn(-c3ccccc3F)c2C)cc1 | 18%[76.3 µM] | nt | nt | nt | nt
Cc1cccc(Cn2c(SCC(=O)Nc3ccccc3)nc3c2c(=O)[nH]c(=O)n3C)c1 | 3% | -3% | -2% | 1% | 1.4µM*
CCOc1ccc(N(CC)S(=O)(=O)N2CCCC(C(=O)Nc3cc(Cl)ccc3C)C2)cc1 (centres undefined) | -12%[76.3 µM] | nt | nt | nt | nt
Nc1nc(-c2ccccc2)cn1N | 25% | 5% | 2% | -1% | 28µM*
COC(=O)CSC1=C(C#N)C(c2ccccc2F)CC(=O)N1 (centres undefined) | 7% | nt | 0% | -5% | 28µM*
Cc1ccc(-c2nn(-c3ccccc3)cc2CN(Cc2ccccc2)C(=O)c2ccco2)o1 | -7% | -6% | 1% | -6% | 25µM*
COc1cc(Cl)c(C)cc1NC(=O)CCCN1C(=O)C(c2ccccc2)Oc2cccnc21 (centres undefined) | -2%[76.3 µM] | nt | nt | nt | nt
COC(=O)CSC1=C(C#N)C(c2ccccc2)CC(=O)N1 (centres undefined) | -1% | -8% | -1% | -1% | -3%
Cc1ccc(-n2c(SCC(=O)N/N=C/c3ccccc3C(=O)O)nnc2-c2ccc(Cl)cc2)cc1 | 5% | nt | -3% | -1% | -1%
Cc1cc(N2CCN(S(=O)(=O)c3ccc4c(c3)OCCO4)CC2)n2ncnc2n1 | 0% | 0% | 3% | -1% | 25µM*
Fc1ccc(CNc2cc(-c3ccccc3)nc3nncn23)cc1 | -4%[76.3 µM] | nt | nt | nt | nt
CN(C)c1c(N)c(=O)oc2ccccc12 | ? | 9% | 5% | 8% | -11%
Cc1coc2c(C)c3oc(=O)c(CCC(=O)N4CCCCC4)c(C)c3cc12 | -4%[76.3 µM] | nt | nt | nt | nt
CC(C)CCNc1ncnc2c1nnn2Cc1ccccc1 | 14%[76.3 µM] | nt | 0% | nt | 0%
COc1ccc(-c2cc3ccccc3[nH]2)cc1 | -5% | nt | -1% | -1% | 2%
Cc1ccc(-c2cc(C(=O)N3CCN(c4ncccn4)CC3)c3cc(Br)ccc3n2)o1 | 6% | 14% | -2% | -2% | 8.9µM*

Screening results: PubChem, National Center for Advancing Translational Sciences (NCATS)
